Assay results published in the supplement of paper PMC3724861.
The full list was thinned out, with hits kept by preference. The true hit rate is not given.

These sequences were tested on T1, Caupolican (Caup) homeodomain DNA-binding domain (assay: PBM E-score (8-mer, recovered from the published 9-mer minima) (E-score (dimensionless, -0.5 to 0.5)); Drosophila protein; higher = stronger relative binding preference, active = 0.31 or more).
T1 sequence: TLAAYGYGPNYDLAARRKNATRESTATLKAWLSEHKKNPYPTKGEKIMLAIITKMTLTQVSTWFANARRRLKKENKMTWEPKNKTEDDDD
In short: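 Caup's homeodomain DNA-binding domain (residues 214-303) was made by in vitro transcription and translation and applied at 100 nM to custom-designed protein binding microarrays. Each value is an enrichment score that gives relative binding preference for a short DNA word, with higher meaning stronger. The 8-mer values were recovered from published 9-mer scores, each of which was the minimum of its two constituent 8-mer scores. A cutoff of 0.31 marks candidate sites.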

PBM E-score, inactive:
ATATATAC 0.181
TCTCACAA 0.048
ACGCTGTC 0.0456
AATACATC 0.294
CACATAAA 0.121
AGGATGGA -0.124
AGCCGTTC -0.195
AGTCGTCC -0.0214
GGCATGCA 0.0214
AGTCACAG 0.0714
TCTTGCAA 0.0461
ACAAACAC 0.301
CAACATAA 0.295
GCATCGTA -0.088
AGGCAATA 0.0132
ATTGTACG 0.203
ACGACAGT 0.094
CACTTGTC 0.271
AGTGTAAC 0.2
AGGTACTC 0.085
CCCCAGCG -0.312
TATTGAAA 0.117
CCCCATGC -0.233
GTGTCGCA 0.176
CATTGTAG 0.0869
CGTGTCGA 0.281
ATTCAGTC 0.00318
TCCATGGA 0.0552
CGTCGTTC 0.0474
CGACATCC 0.134
ACTTAATC 0.0653
CTACACAA 0.288
GAGTTTGA 0.0834
CAAGCTAG -0.0491
AGTGTTAA 0.165
AACTAACT -0.00416
GAAGATGC -0.152
ATCAGTAC 0.201
AGTACACC 0.265
GACAAGGC 0.205
CTTGGGTA -0.0204
AAACACGC 0.248
CCAAGTAG -0.0584
AATATTGC 0.153
GCTGTACA 0.268
GATTGACA 0.276
CAGTGTTA 0.24
CGAACCCC -0.249
AGGTGTTG 0.125
GTAACGTA 0.198
AGCGGTTA -0.0759
AATGTGTG 0.142
TATCGTAA 0.114
AAGATTGC -0.00712
CACATCAA 0.0655
ATAAACAC 0.251
CTCGCGTA -0.0439
GATTACCA 0.0721
ACGGCTTG -0.133
GGGGTACA 0.0877
CAGGGGAC -0.193
GAGGTACC -0.137
CGTCGACA 0.116
ACAGGCGT -0.013
ATATGAAT 0.107
GCTTATAC -0.034
ATGTACGC 0.29
ATTTCTCA 0.0413
CCCTGTCA 0.129
CGGTGAAA -0.001
ATGTTAGG 0.219
CCCGATCC -0.127
ATGTCATC 0.306
GCACATGC -0.0345
ATACATAG 0.292
AGGTAATA 0.0994
CAACTTGA 0.0844
CTATACGA 0.0334
CAGCTACG -0.101
CGAACACG 0.258
CTATTACC 0.0284
CTTAATCA 0.013
AGTCAGAC -0.0283
GTGATTCA 0.0823
CCCTAGGG -0.253
AAACGTTG -0.0301
ACGCATAT 0.103
GCTAGATA 0.0474
ATAAGGAA 0.0175
ATTCCTTA 0.0011
CCATGACA 0.137
CTGTGAAG -0.0616
AATTAAGG 0.0103
AGACTGCG -0.129
GCTAACAA 0.192
CATTCCCA -0.01
ACACGGTC 0.219
TAGGTTAA 0.0795
ACCCAGGC -0.17
GCGTTTAC -0.0438
TCATGGCA -0.0694
CGTGTCAG 0.276
ATAACAAT 0.254
CCTGTTCG 0.0935
ACCACGTG 0.0775
ACCTGTTA 0.222
CATATACA 0.298
CCGCGTTA -0.054
CTCGTACA 0.238
CTATTTTC 0.101
TGACACAA 0.259
ATTGTTCG 0.213
CCATATTC 0.011
CACCTACA 0.17
GACAACTC 0.191
GTGTTAAA 0.246
CTCATAAA 0.05
GGTGTCAA 0.197
AGATCCCT -0.128
CATGACAA 0.283
AAACATTG 0.183
ACGCGCTC -0.0722
AAGATGGC -0.0976
AGCATGAC 0.0874
AACAAACG 0.114
GACATAGA 0.187
AATGTATG 0.243
ACATATTG 0.26
GAGTGTAC 0.121
GGGTACAC 0.14
CCGCGTCA -0.126
CAATGACA 0.293
GTAGCAAC 0.128
ACCATGGT 0.127
CATAACAA 0.308
CTATAACA 0.257
GCACCGCA -0.175
GATATGGC -0.0691
ACCAGGCT -0.045
GTTGTAAA 0.279
ATATGCGA 0.0126
AGCCAGGG -0.276
CCATGAAC 0.0647
ACGTGTGA 0.155
CTACTCAA 0.116
TGCGATAA 0.101
CTGTCATA 0.246
CAGATGTA 0.247
GCTTCCAC -0.182
ACCCATCC -0.0713
ATGTGTTC 0.266
CTCTCAGC -0.19
AGCTGAGG -0.169
GCAGTCGA -0.135
TCTAACAA 0.177
CTGTTTTA 0.107
GGATGTAA 0.299
CCCACTAG -0.195
GGCCAGTA -0.128
AATTTGGA 0.0747
TATACAAA 0.264
GATACATC 0.297
AATATGTG 0.259
CATCCCAC -0.133
AAGTTACA 0.261
CCATCCCC -0.241
CGGGATCC -0.132
AGTATACT 0.163
ATGCAATA 0.197
ACTATGTG 0.131
GCAGTCTA 0.0232
AATGTACT 0.269
CATTTCAG 0.00691
ATCGCAAG -0.0386
AAGTAACA 0.306
AGTTCTGG -0.0428
ACATAAAG 0.215
AAAGGCGT -0.125
CGATCATA 0.0822
CAATTACG 0.0582
AGCCCTCA -0.12
AACTATTC 0.0523
AGCCTGGG -0.123
CTGTCGAC 0.0515
CACGTACA 0.261
CTGTGCGA -0.0551
AACAAGCC 0.176

PBM E-score, active:
ATACAACA 0.373
GATAACAA 0.32
ATGTACTA 0.398
ATAACAAC 0.346
GACATAAC 0.325
AACAAGAC 0.335
ACAAGTAA 0.331
ACATATAA 0.35
AACAAGAA 0.321
AGGTACAT 0.389
TACATGCA 0.371
GCCTTGTA 0.321
ATCATGTC ≥ 0.42
TGTGTAAA 0.318
ATATGTTA 0.338
GACATACA 0.389
ACATGGAC 0.338
AAACAACA 0.363
CATGTACA 0.469
AACACGGG 0.32
GTACATCA 0.383
CATGTAAG 0.395
AAACATGC 0.342
AACACATA 0.323
ACAAGTAT 0.314
ACGTGTTA 0.33
AACACGTA 0.316
ACATAATA 0.323
TATGACAA 0.314
ACGTGTTG 0.347
ACATGATC 0.357
GACTACAC 0.33
ACATGATA 0.413
GACATGTC 0.437
ACTACACA ≥ 0.357
AACAAGCT 0.312
CAATTACA 0.334
GTTACATA 0.365
CTGACAAG 0.341
ACATGCTG 0.332
ATCGTACA 0.349
AGTACATA 0.381
CATGTAAC 0.431
ACACGGAT 0.339
TACATGGA 0.413
TACAAACA ≥ 0.368
CCTTGTCA 0.342
GGCTTGTA 0.312
ATGACAAG ≥ 0.378
